Experimental data taken from PubChem BioAssay (NCI).
This is part of a sample that, as a whole, favours compounds with a hit. Of some 83,000 tested, about 20% had one in any assay.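 The endpoint reported here, percent growth, reads 100 for growth as untreated, 0 for no net growth and -100 for all cells dead.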 The source made the active and inactive calls. How the source made its calls: active means growth percent below 10; inactive means the rest.

Assays:
Experiment in all cases: NCI-60 one-dose screen, 48 h (100 = growth as untreated, 0 = no growth, -100 = all killed)
Conditions in all cases: 10 µM unless noted
[1] = tested on: DU-145 prostate
[2] = tested on: K-562 leukemia
[3] = tested on: MALME-3M melanoma
[4] = tested on: MDA-MB-231 breast
[5] = tested on: RXF 393 renal
[6] = tested on: SF-268 CNS
[7] = tested on: SF-539 CNS
[8] = tested on: UACC-257 melanoma
[9] = tested on: M14 melanoma
[10] = tested on: HCT-15 colon
[11] = tested on: HT29 colon
[12] = tested on: SNB-75 CNS
[13] = tested on: SNB-19 CNS
[14] = tested on: U251 CNS
[15] = tested on: PC-3 prostate
[16] = tested on: SK-MEL-5 melanoma
[17] = tested on: UACC-62 melanoma
[18] = tested on: LOX IMVI melanoma
[19] = tested on: SK-MEL-28 melanoma

Measured: growth

CCOC(=O)c1ccc(N(CCC(=O)O)C(C)=O)cc1
inactive: [1] 122% | [2] 103% | [3] 99.8% | [4] 110% | [5] 106% | [6] 119% | [7] 107% | [8] 98.2% | [9] 105% | [10] 103% | [11] 97.4% | [12] 94.7% | [13] 106% | [14] 102% | [15] 90% | [16] 102% | [17] 99.4% | [18] 105% | [19] 103%

C=CCn1c(SCC(=O)Nc2ccc(C(=O)/C=C/c3ccc(Cl)cc3)cc2)nnc1-c1ccc(Cl)cc1
inactive: [1] 100% | [2] 72.5% | [3] 93.2% | [4] 86.4% | [5] 99.9% | [6] 82.7% | [7] 99.2% | [8] 99% | [9] 95.5% | [10] 77.2% | [11] 92.8% | [12] 73.8% | [13] 91.1% | [14] 79.7% | [15] 69.9% | [16] 90.6% | [17] 71.2% | [18] 89.9% | [19] 104%

CCCCCCCCCCCCCCCCS(=O)(=O)Nc1cc(C(=O)NN)cc(C(=O)NN)c1
inactive: [1] 81% | [2] 33.9% | [3] 85.4% | [4] 58.2% | [5] 94.3% | [6] 43.4% | [7] 63.7% | [8] 107% | [9] 88% | [10] 50.5% | [11] 88% | [12] 94.3% | [13] 52.2% | [14] 47.9% | [15] 38.8% | [16] 73.7% | [17] 70.3% | [18] 70% | [19] 91.9%

CCc1ccc(-c2ccc(NC3CCCCCC3)nn2)cc1S(N)(=O)=O
inactive: [1] 114% | [2] 112% | [3] 104% | [4] 109% | [5] 115% | [6] 117% | [7] 98.9% | [8] 100% | [9] 104% | [10] 96.4% | [11] 91.3% | [12] 97.2% | [13] 103% | [14] 95.8% | [15] 94.4% | [16] 98.5% | [17] 97.8% | [18] 100% | [19] 105%

CCOCC(O)(c1ccc(Cl)cc1)c1ccc(Cl)cc1
inactive: [1] 96.1% | [2] 88.1% | [3] 103% | [4] 100% | [5] 117% | [6] 97.4% | [7] 104% | [8] 94.1% | [9] 114% | [10] 88.6% | [11] 81.4% | [12] 103% | [13] 106% | [14] 95.9% | [15] 88.8% | [16] 96.1% | [17] 87% | [18] 94.8% | [19] 108%

Cc1ccc(/C=C/C(=N/N=C(N)N)c2ccccc2)cc1
active: [1] 2.48% | [5] -22.9% | [7] 3.64% | [9] -24.4% | [11] 4.56% | [12] -0.425%
inactive: [2] 11.7% | [3] 40% | [4] 35.5% | [6] 36.7% | [8] 54.5% | [10] 27.6% | [13] 38.9% | [14] 13.4% | [15] 19% | [16] 11.3% | [17] 33.9% | [18] 30.8% | [19] 46.2%

C#CC[C@@H]1C[C@]2(C)[C@H]3CC=C4[C@H]5[C@@H](C)[C@H](C)CC[C@]5(C(=O)NCCCCN)CC[C@@]4(C)[C@]3(C)CC[C@H]2C(C)(C)[C@H]1OC(C)=O
active: [2] -26.6%
inactive: [1] 58.6% | [3] 98.9% | [4] 39.5% | [5] 56.4% | [6] 69.8% | [7] 84.7% | [8] 115% | [9] 66.6% | [10] 31.9% | [11] 10.5% | [12] 81.1% | [13] 73.9% | [14] 40.7% | [15] 47.5% | [16] 94.9% | [17] 106% | [18] 18.6% | [19] 100%

C#CCNC(=S)N/N=C(\C)c1ccccn1
inactive: [1] 15.4% | [2] 15.2% | [3] 12.1% | [4] 39.5% | [6] 14.7% | [8] 16.4% | [10] 28.4% | [11] 31.5% | [12] 43.4% | [13] 38.8% | [14] 23.1% | [15] 48.1% | [18] 15.3% | [19] 55.3%
active: [5] 6.73% | [7] 1.69% | [9] -21.7% | [16] -30.5% | [17] -5.96%

COc1cccc(NC(=O)[C@H](C(C)C)n2c(=O)[nH]c3ccccc3c2=O)c1
inactive: [1] 107% | [2] 90.4% | [3] 104% | [4] 107% | [5] 109% | [6] 111% | [7] 102% | [8] 96.5% | [9] 107% | [10] 104% | [11] 101% | [12] 102% | [13] 117% | [14] 96.8% | [15] 95.1% | [16] 99.2% | [17] 107% | [18] 99.7% | [19] 114%

Oc1ccc(Cl)cc1-c1cc(-c2ccccc2Cl)[nH]n1
inactive: [1] 73.3% | [2] 37.8% | [3] 71.1% | [4] 21.7% | [5] 84.2% | [6] 49.6% | [7] 83.4% | [8] 81.8% | [9] 84.9% | [10] 29.2% | [11] 92.2% | [12] 44.2% | [13] 88% | [14] 67% | [15] 44.1% | [16] 68.7% | [17] 59.5% | [18] 51.7% | [19] 89.7%

CCCCN(CCCC)CCC(O)c1cc2ccc(C(F)(F)F)cc2c2cc(C(F)(F)F)ccc12 (centres undefined)
inactive: [1] 55.3% | [3] 47.8% | [4] 33.2% | [6] 63.3% | [7] 48.7% | [8] 41.6% | [9] 18.8% | [10] 27.3% | [12] 60.9% | [13] 72.6% | [14] 45.2% | [15] 35.6% | [16] 38.9% | [17] 40.8% | [19] 77.2%
active: [2] 5.28% | [5] 7.74% | [11] 8.42% | [18] -58.4%

O=C1c2ccccc2C2N1CCC1CCc3ccccc3N12 (centres undefined)
inactive: [1] 117% | [2] 89.4% | [3] 88.9% | [4] 92.7% | [5] 106% | [6] 111% | [7] 88.9% | [8] 102% | [9] 97.1% | [10] 94.5% | [11] 100% | [12] 94.3% | [13] 96.2% | [14] 89.7% | [15] 76.3% | [16] 98% | [17] 82.2% | [18] 100% | [19] 109%

CNCCCNc1ccnc2cc(Cl)ccc12
active: [1] -5.31% | [2] 2.22% | [3] -90.3% | [4] -33.8% | [5] -63.3% | [6] -29.5% | [7] -66.7% | [8] -87.5% | [9] -32.6% | [10] 6.57% | [11] -33.1% | [12] -52.8% | [13] -1.63% | [14] 0.589% | [15] 1.91% | [16] -96.1% | [17] -75.2% | [18] -49.8% | [19] -96.3%

COc1ccc(/C=c2\c(=O)n(-c3ccccc3)c3nn4c(=O)c(=O)[nH]nc4n23)cc1
inactive: [1] 115% | [2] 122% | [3] 104% | [4] 122% | [5] 123% | [6] 104% | [7] 103% | [8] 110% | [9] 99.5% | [10] 106% | [11] 110% | [12] 109% | [13] 111% | [14] 112% | [15] 102% | [16] 101% | [17] 101% | [18] 96.3% | [19] 131%

CCN(CC)Cc1cc(Nc2nc(NC3CCC(N(C)C)CC3)c3ccccc3n2)ccc1OC (centres undefined)
inactive: [1] 98.8% | [3] 69.1% | [4] 39.8% | [5] 74.9% | [6] 69.8% | [7] 73.9% | [10] 94.7% | [11] 14.2% | [12] 72.3% | [13] 89.4% | [14] 50.5% | [15] 62.6% | [16] 45.7% | [17] 98.4% | [18] 33.7% | [19] 20.6%
active: [2] 7.54% | [8] -32.6% | [9] -10.2%

O=C(Nc1cnc(C(F)(F)F)cn1)c1cc(Cl)ccc1O
inactive: [1] 24.9% | [6] 18.2% | [10] 10.9% | [11] 22.6% | [13] 24.3%
active: [2] 7.07% | [3] -18.5% | [4] -21.1% | [5] -1.32% | [7] 3.19% | [8] -20.6% | [9] -3.59% | [12] -20.4% | [14] 6.83% | [15] 5.49% | [16] -80.7% | [17] -5.58% | [18] 6.55% | [19] 3.09%
